PubChem BioAssay (NCATS)
Inconclusive results are not listed. A number with no mark means an inactive call. Active and inactive are the calls of the source. Calls follow the shape of the dose curve; as a rule, active = well fitted cell-killing curve with a large enough effect; inconclusive = small, poorly fitted or top-dose-only effect, or effect the other way; inactive = flat fitted curve, though single readings scatter. Where a SMILES comes first, the peptide text is derived from it. [ ]: non-standard residue; d: D form. pGlu = O=C1CC[C@@H](C(=O)O)N1

Tested on: CAOV3
Assay: Primary qHTS to identify gynecologic anti-cancer compounds using libraries of approved drugs and bioactive compounds (AID 1345084); also: nearly all actives have a fitted effect of over 55% in size
Conditions: Gynecologic cancer cell panel viability, ATPlite luminescence, 48 h; series mostly up to 57.5 µM; activity change, negative = cytotoxicity: at the top concentration
Source text: National Center for Advancing Translational Sciences [NCATS] Assay Overview: Chemotherapeutic drug responses vary from cancer to cancer and from patient to patient. These variations could be caused by a number of factors including patient genomic background, tumor mutations, tumor heterogeneity, and aspects of drug treatment. Chemotherapeutic drug resistance is also a common issue and can lead to ineffective treatment and patient death. Here we have profiled the cell killing effects of thousands of compounds to characterize the responses in three gynecological cancers, identify cancer-selective compounds, and understand the diversity of responses to these compounds from pan-cancer suppressors to single cell line selective compounds. In this assay, we screened a 7,914 compound drug library that included approved drug and bioactive compounds in six ovarian, three cervical, and […] placental cancer cell lines using the ATPlite assay for cell viability. […] The cervical cancer cell lines included HeLa, Ca Ski, and C-33 A. The placental cancer cell lines included JEG-3. HEK 293T cells were used as the control cell line to determine the selectivity index. ATPlite is a luminescence based assay reliant on the conversion of a luciferase substrate to light in the presence of ATP. As a cytotoxic compound will suppress growth and decrease the number of cells, the concentration of ATP will decrease, and less light signal will be detected in the well.
Assay Protocol Summary: 1,000 cells in 4 uL of media were dispensed into white, solid bottom 1536-well plates using a Multidrop Combi (Thermo Scientific). The Assay plates were incubated for 16 hours at 37 C with 5% CO2 in assay plates, followed by the addition of 23 nL of DMSO or drug dissolved in DMSO. Each compound was assayed in five concentrations (0.092, 0.46, 2.3, 11.5, and 57.5 uM), using the automated Wako 1536 Pin Tool workstation and incubated at 37 C with 5% CO2 48 hours. 4 uL of ATPlite, the ATP monitoring reagent, was then added to the each well of the assay plates using the Multidrop Combi reagent dispenser followed by incubation for 15 minutes at room temperature. The resulting luminescence was measured using the ViewLux plate reader.
% is scaled to controls: 0 for no effect and ±100 for the full control effect; potency is read from the fitted curve at half-maximal effect.

Compound | activity change, negative = cytotoxicity | Potency
C[C@H]1C[C@H](O)c2ccsc2S1(=O)=O | 25.4% | –
O=C(C1CCCCC1)N1CC(=O)N2CCCc3ccccc3C2C1 (stereo not given) | 27.1% | –
Cc1c(F)cc2c(=O)c(C(=O)O)cn3c2c1CCC3C (stereo not given) | -3.79% | –
CC(NC(CCc1ccccc1)C(=O)O)C(=O)N1C(=O)N(C)CC1C(=O)O (stereo not given) | 10.2% | –
O=C(NO)c1ccccc1 | -4.59% [at 116 µM] | –
CCCC(=O)c1cc(O)c(O)cc1O | -3.22% [at 116 µM] | –
Nc1ccc(C(=O)N2CC3CC(CN(Cc4ccccc4)C3)C2)cc1 | 3.4% | –
O=C1OC2(c3ccccc31)c1cc(I)c(O)c(I)c1Oc1c2cc(I)c(O)c1I | -1.77% | –
C[C@H](CN1CCCC1)C(=O)c1ccc(C(F)(F)F)cc1 | 13.2% | –
COC(=O)c1cc(Cl)ccc1NS(=O)(=O)C(F)(F)F | – | 25.1 µM (active)
O=C(CCCl)NCCc1ccccc1 | 14.6% | –
O=C(OCC(COC(=O)c1cccnc1)(COC(=O)c1cccnc1)COC(=O)c1cccnc1)c1cccnc1 | 15.1% | –
O=C(CCCCCCCCC#CI)Oc1ccccc1 | 0.199% | –
CC(C)Cc1ccc(C(C)C(=O)OCc2ccccn2)cc1 (stereo not given) | -1.05% | –
CO/N=C(/C(=O)N[C@@H]1C(=O)N2C(C(=O)OCOC(=O)C(C)(C)C)=C(C)CS[C@H]12)c1csc(N)n1 | 5.42% | –
CCNC(=O)[C@@H]1CCCN1C(=O)[C@H](CCCN=C(N)N)NC(=O)[C@H](CC(C)C)NC(=O)CNC(=O)[C@H](Cc1ccc(O)cc1)NC(=O)[C@H](CO)NC(=O)[C@H](Cc1c[nH]c2ccccc12)NC(=O)[C@H](Cc1cnc[nH]1)NC(=O)[C@@H]1CCC(=O)N1 ([pGlu]HWSYGLRP-NHEt) | 2.49% | –
CN(C)CCN1CCN(c2cccc(Cl)c2)C1=O | -0.162% | –
N=C(N)c1ccc(OCCCOc2ccc(C(=N)N)cc2)cc1 | 7.97% | –
CCCC(=O)Nc1ccc(O)c(C(C)=O)c1 | 3.51% | –
C#CC(C)(CC)OC(=O)c1ccccc1C(=O)O (stereo not given) | 0.393% | –

Compound | activity change, negative = cytotoxicity | Potency
CCN(CC)CC(=O)Oc1ccc(NC(C)=O)cc1 | 0.115% | –
CC(=O)[C@@]1(O)CC[C@H]2[C@@H]3C[C@H](C)C4=CC(=O)CC[C@]4(C)[C@H]3CC[C@@]21C | -14.8% | –
C/C(=N/NC(=O)c1ccncc1)C(=O)O | 11.5% | –
CC(C)N(CCC(=O)c1ccc2ccccc2c1)Cc1ccccc1 | -2.06% | –
Cc1cc(O)c(C)c(C)c1O | -12.2% | –
O=[N+]([O-])c1ccc(-c2nc(-c3ccc(F)cc3)c(-c3ccncc3)[nH]2)cc1 | -29.7% | –
COCCc1ccc(OCC2CO2)cc1 (stereo not given) | -0.143% | –
O=C(O)Cn1cnnn1 | 8.34% | –
Cc1cccc(N(C)C(=S)Oc2ccc3c(c2)C2CCC3C2)c1 (stereo not given) | -0.623% | –
Cc1onc(-c2ccccc2)c1C(=O)Cl | 25.8% | –
CO[C@@H]1[C@@H](O[C@@H]2O[C@H](C)[C@@H](O[C@H]3C[C@@](C)(O)[C@@H](O)[C@H](C)O3)[C@H](N(C)C)[C@H]2O)[C@@H](CC=O)C[C@@H](C)[C@@H](O[C@@H]2CC[C@H](N(C)C)[C@@H](C)O2)/C=C/C=C/C[C@@H](C)OC(=O)C[C@H]1OC(C)=O | -0.106% | –
O=C1Cc2cc(Cl)ccc2N1 | 14.4% | –
CN1C(=O)c2ccccc2C1=O | 19.8% [at 116 µM] | –
NC(=O)COCCN1CCN(C(c2ccccc2)c2ccc(Cl)cc2)CC1 (stereo not given) | -5.65% | –
CC(C)C(=O)Nc1cccc(C(F)(F)F)c1 | 16.7% | –
CC(C)CCCC(C)NCCC(C)C (stereo not given) | 7.12% | –
O=C(OCC1(COC(=O)c2cccnc2)CCCC(COC(=O)c2cccnc2)(COC(=O)c2cccnc2)C1O)c1cccnc1 | 11.9% | –
COC(=O)CCCCC(CCSS/C(CCO)=C(\C)N(C=O)Cc1cnc(C)nc1N)SC(C)=O (stereo not given) | -2.88% | –
O=C(c1ccco1)N1CCNCC1 | 0.116% | –
CCCCOC(=O)CCCCCCCCC(=O)OCCCC | 10% | –
